Data reported in PubChem BioAssay AID1631 (National Center for Advancing Translational Sciences (NCATS), 2009).
In all, about 260,000 compounds went through this assay and about 890 (0.34%) were called active. Roughly 1% stayed inconclusive and do not appear here. This excerpt belongs to a sample that is enriched for actives. A number with no mark means an inactive call. The call rests on the fitted dose curve; in most records, active means well fitted activation curve with a large enough effect; inconclusive means small, poorly fitted or top-dose-only effect; inactive means no such curve, though single readings can be large or run the other way.

molecular target: Pyruvate kinase PKM (Homo sapiens) (UniProt P14618); assay: qHTS Assay for Activators of Human Muscle isoform 2 Pyruvate Kinase; details: purified PKM2, Kinase-Glo ATP luminescence; Potency: activation; series mostly up to 57.5 µM; activation: at the top concentration; further: nearly all actives have a fitted effect of over 55% in size
Sequence (P14618 whole entry, looked up, canonical isoform): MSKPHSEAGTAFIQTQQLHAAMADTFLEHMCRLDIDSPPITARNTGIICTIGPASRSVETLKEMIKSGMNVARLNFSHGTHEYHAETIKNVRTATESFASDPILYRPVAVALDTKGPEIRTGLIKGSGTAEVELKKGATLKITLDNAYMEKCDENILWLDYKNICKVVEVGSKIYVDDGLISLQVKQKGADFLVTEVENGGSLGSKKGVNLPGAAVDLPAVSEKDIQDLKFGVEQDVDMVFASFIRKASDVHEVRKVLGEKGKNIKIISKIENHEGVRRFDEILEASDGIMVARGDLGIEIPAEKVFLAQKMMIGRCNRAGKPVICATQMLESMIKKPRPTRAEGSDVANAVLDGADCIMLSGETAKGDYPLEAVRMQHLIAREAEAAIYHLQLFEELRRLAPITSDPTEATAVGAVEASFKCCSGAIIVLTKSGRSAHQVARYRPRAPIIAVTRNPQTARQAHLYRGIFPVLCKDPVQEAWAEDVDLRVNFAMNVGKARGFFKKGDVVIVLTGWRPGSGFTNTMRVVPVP
Source text: NIH Chemical Genomics Center [NCGC] Matthew G. Vander Heiden, M.D., Ph.D. [Harvard Medical School, 77 Avenue Louis Pasteur, Boston, MA 02115] MLPCN Grant: 1 R03 MH085679-01 NCGC Assay Overview: Human pyruvate kinase muscle 2 (hPK-M2) enzyme was supplied as a highly purified (>95% pure) preparation from Harvard Medical School and assayed for its ability to generate ATP from ADP using phosphoenolpyruvate (PEP) as a substrate. ATP generation was detected in a coupled reaction by luciferase-mediated luminescence, an ATP-dependent process. […] The enzyme was assayed at an intermediate level of activity to screen for both inhibitors and activators.
NCGC Assay Protocol Summary: Three uL of substrate mix (at r.t.) in assay buffer (50 mM Imidazole pH7.2, 50 mM KCl, 7 mM MgCl2, 0.01% Tween 20, 0.05% BSA) was dispensed into white solid bottom 1,536 well microtiter plates so that the final concentrations of substrates in the assay were 0.1 mM ADP and 0.5 mM PEP. 23 nL of compound were delivered by a pin tool and 1 uL of enzyme mix in assay buffer (4 degree Celsius) was added. Plates were incubated at room temperature for 1 hour. Two uL of detection mix (Kinase-Glo, Promega; at 4 degree Celsius protected from light) was added and luminescence read by a ViewLux (Perkin Elmer) at 5 second exposure/plate. Data were normalized to the uninhibited and AC100 inhibition (no enzyme). To monitor activation, the first column contained a titration of the activator, NCGC00031955-01 (16-point 1:2 dilutions in duplicate starting at 57 uM) and the first 16 rows of column 4 contained 57 uM of NCGC00031955-01.
On the % scale 0 is the no-effect control and ±100 the full control effect; potency means the concentration at half of the fitted maximal effect.

| SMILES | activation | Potency |
| --- | --- | --- |
| Cc1ccccc1C(=O)N1CCN(c2ccc(NC(=O)c3cccs3)cc2)CC1 | -0.0426% | – |
| Cc1ccccc1-c1nnn(CC(=O)c2ccc(S(=O)(=O)N3CCCC3)cc2)n1 | – | 7.94 µM (active) |
| O=C(NCC1CCCO1)c1cc2c([nH]c3ccccc32)c(-c2ccc(F)cc2)n1 (stereo unspecified) | 1.73% | – |
| CC(=O)c1ccc2c(ccc3ccccc32)c1 | 0.0915% | – |
| COc1cc(/C=C/C(=O)N2CCc3ccccc3C2)cc(OC)c1OC | 0% | – |
| COc1ccc(C2CC(c3ccc([N+](=O)[O-])cc3)=NN2C(C)=O)cc1 (stereo unspecified) | – | 12.6 µM (active) |
| CCn1c(SCc2cc(=O)n3ccsc3n2)nc2ccccc21 | -1.44% | – |
| O=C(NCCN1CCN(C(=O)c2cccc([N+](=O)[O-])c2)CC1)C(=O)NCc1ccc(Cl)cc1 | 2.86% | – |
| CC(=O)Nc1cccc(Nc2nc(-c3cccs3)nc3ccccc23)c1 | 3.06% | – |
| CCOc1cc(/C=C(\C#N)c2nc(-c3cccs3)c(NC(C)=O)s2)ccc1O | 0.455% | – |
| O=C(c1ccccc1)N1CCN(C(=O)c2cc3nc(-c4ccccc4)cc(C(F)(F)F)n3n2)CC1 | 0.418% | – |
| COc1cc(/C=N/Nc2nc3ccccc3s2)ccc1O | 8.69% | – |
| O=C(Cc1ccc(Cl)c(Cl)c1)Nc1ccc(SC(F)F)cc1 | 2.17% | – |
| CCOc1ccccc1N1C(=O)CC(Sc2nccc(C)n2)C1=O (stereo unspecified) | 4.68% | – |
| CN(NS(=O)(=O)c1cccs1)c1ncc(C(F)(F)F)cc1Cl | -6.67% | – |
| Cc1ccccc1CN1C[C@@H]2C[C@@H](c3ccc4nsnc4c3)N3CCC[C@@]23C1=O | 2.46% | – |
| CCCOC1CCCN(C(=O)c2cc(COc3cncc(Cl)c3)on2)C1 (stereo unspecified) | -0.188% | – |
| Cc1ccc(NC(=O)CSc2cccc3cccnc23)c(C)c1 | -0.598% | – |
| O=C(/C=C/c1ccc([N+](=O)[O-])o1)NNC(=O)c1ccc(F)cc1 | -6.12% | – |
| CCOC(=O)c1csc(CCNC(=O)c2oc3c(Cl)cc(C)cc3c2C)n1 | 0.455% | – |
| CCC(C)C(=O)Nc1ccccc1N1CCN(c2ccc(F)cc2)CC1 (stereo unspecified) | -0.773% | – |
| Cc1ccc(CN2CCN(Cc3cn(C)nc3-c3ccccc3)CC2CCO)o1 (stereo unspecified) | 0.985% | – |
| CCOc1ccc(NS(=O)(=O)c2ccc(OCC(=O)NCCCOC)cc2)cc1 | 7.89% | – |
| CC(C)c1ccc(NC2CCCN(C(=O)c3ccncc3)C2)cc1 (stereo unspecified) | 4.09% | – |
| Cc1ccc(S(=O)(=O)c2c(N)n(C)c3nc4ccccc4nc23)cc1 | – | 12.6 µM (active) |
| CC(=O)CCC(=O)c1ccc2ccccc2c1 | -3.25% | – |

| SMILES | activation | Potency |
| --- | --- | --- |
| Cc1cc(S(=O)(=O)NCc2ccccn2)c(Cl)cc1Cl | -2.1% [at 11.5 µM, 0% is enzyme alone, no compound] | – |
| COc1ccc(-c2nn(-c3ccccc3)cc2/C=C2/SC(=S)N(CCCC(=O)O)C2=O)c(C)c1 | -3.19% [at 11.5 µM, 0% is enzyme alone, no compound] | – |
| COC(=O)c1ccccc1NC(=O)C1CCN(C(=O)N2CCOc3ccccc32)CC1 | – | inactive |
| O=c1cc(CO)oc(C(Nc2cccc(C(F)(F)F)c2)c2ccccn2)c1O (stereo unspecified) | – | 25.1 µM (active) |
| Cc1cc(NC(=O)c2ccco2)c(=O)n(Cc2c(F)cccc2Cl)c1 | 0.6% | – |
| CCOc1ccccc1NC(=S)NC(=O)CCc1ccccc1 | 4.02% | – |
| O=C(Nc1ncc([N+](=O)[O-])s1)C1COc2ccccc2O1 (stereo unspecified) | -15.3% | – |
| Cc1cc(C)c(SCCc2ccncc2)c(C)c1 | 0% | – |
| O=C(Nc1nnc(S(=O)(=O)N2CCCCCC2)s1)c1cccc(Br)c1 | -6.77% | – |
| O=C(O)c1cccc2c1C(=O)N(C1CCCC1)C2 | 0.131% | – |
| CCOc1ccccc1NC(=S)N1CCN(c2cccc(C)c2C)CC1 | -8.49% [at 11.5 µM, 0% is enzyme alone, no compound] | – |
| CCOc1cc(/C=N/Nc2cc(C)nc3ccc(C)cc23)ccc1O | 2.65% | – |
| COc1ccccc1N1CCN(C(=O)CCS(=O)(=O)c2ccc3c(c2)NC(=O)C(C)S3)CC1 (stereo unspecified) | -0.108% | – |
| CCn1cc(CN2CCC(C(=O)Nc3cccc(-c4cccc(Cl)c4)c3)CC2)c(C)n1 | -2.51% | – |
| Cc1ccc(-n2ncc3c2CC(C)(C)CC3NC(=O)Cc2c(C)noc2C)cc1 (stereo unspecified) | 1.76% | – |
| CC(C)(C)NC(=O)Cn1nnc(-c2ccccc2Cl)n1 | 7.5% | – |
| CSc1nc2ccc(S(=O)(=O)N3CCc4ccccc43)cc2s1 | – | 2.24 µM (active) |
| O=C(NCC(=O)N1CCN(c2ncc(C(F)(F)F)cc2Cl)CC1)c1ccc(Br)o1 | -0.619% | – |
| O=C(Nc1nnc(C2=COCCO2)o1)c1ccc([N+](=O)[O-])s1 | -0.93% | – |
| Cc1c(C=O)c2ccccc2n1CCOc1ccccc1 | 2.35% | – |
| Fc1ccc(/C=N/Nc2nc(-c3cccnc3)nc3ccccc23)cc1 | 9.27% | – |
| O=S(=O)(NC1CCCCC1N1CCN(c2ccccc2F)CC1)c1ccccc1 (stereo unspecified) | 5.02% | – |
| CC(=O)N1c2ccc(S(=O)(=O)N3CCCC(C(=O)Nc4cccc(F)c4)C3)cc2CC1C (stereo unspecified) | 1.41% | – |
| O=C(Nc1ccc(Cl)cc1)c1cccc(OC(=S)N2CCOCC2)c1 | -0.431% | – |
| CN(C)N=Nc1ccc2nc[nH]c2c1 | – | 10 µM (active) |
| Cc1ccccc1NC(=O)CSc1nc2ccc(Nc3nc(N4CCOCC4)nc(N4CCOCC4)n3)cc2s1 | 0.537% | – |

| SMILES | activation | Potency |
| --- | --- | --- |
| CCc1ccc(CNC(=O)C2CCN(c3nnc(C)c4c(C)n(-c5ccc(C)cc5)nc34)CC2)cc1 | -0.982% [at 0.46 µM, 0% is enzyme alone, no compound] | – |
| Cc1ccc(C)c(OCc2cc(C(=O)N3CCN(c4cnccn4)CC3)no2)c1 | -0.313% | – |
| CCCn1c(C2CCCN2c2nc(-c3ccc(OC)cc3)cs2)nc2ccccc21 (stereo unspecified) | -18.9% | – |
| CCCOc1ccc(/C=N/NC(=O)C2CC2)c(OCCC)c1 | -0.336% | – |
| Cc1cc(NC(=O)CSc2nnc(-c3ccc(Cl)s3)o2)no1 | – | 2.51 µM (active) |
| CC(C)c1ccc(S(=O)(=O)N2CCN(C(=O)c3ccc(N4CCCC4)c([N+](=O)[O-])c3)CC2)cc1 | 12.8% | – |
| CCSc1nsc(NC(=O)Nc2ccccc2OC)n1 | 0.348% | – |
| COc1cc(/C=N\Nc2nc(-c3cccs3)c(NC(C)=O)s2)ccc1O | – | 11.2 µM (active) |
| C=CCNC(=S)/N=c1/ccccn1Cc1ccccc1 | -5.18% | – |
| O=C(NCc1ccccn1)C1CCN(S(=O)(=O)c2ccc(Br)cc2)CC1 | 3.51% | – |
| CCC(C)c1ccc(NC(=S)N2CCCC2)cc1 (stereo unspecified) | -6.17% | – |
| Cc1ccc(S(=O)(=O)N2CCN(C)CC2)cc1 | -0.548% | – |
| Brc1c(CSc2nncc3ccccc23)nc2ccccn12 | – | 4.47 µM (active) |
| COc1ccc(N2CCN(S(=O)(=O)CCNC(=O)C34CC5CC(CC(C5)C3)C4)CC2)cc1 | 0.848% | – |
| COc1ccccc1-c1nnc(SCC(=O)Nc2cc(C)on2)o1 | 29.6% | – |
| O=C(NCc1ccc2c(c1)OCO2)C1CCCN(S(=O)(=O)c2cccs2)C1 (stereo unspecified) | -1.93% | – |
| CC1CCN(C2=NC(=O)/C(=C/c3ccc(O)cc3)S2)CC1 | -2.26% [at 11.5 µM, 0% is enzyme alone, no compound] | – |
| CC1(C(=O)NCCc2c[nH]c3ccccc23)C=CC2(CCCCC2)N1C(=O)c1ccccc1 (stereo unspecified) | -0.336% | – |
| N=c1oc2ccccc2cc1C(=O)NCc1ccccc1 | -2.59% | – |
| Cc1ccccc1CN1C[C@@H]2C[C@@H](c3cn(C)nc3-c3ccccc3)N3CCC[C@@]23C1=O | – | 5.62 µM (active) |
| Cc1ccc(NS(=O)(=O)c2cc3c(cc2C)NC(=O)CO3)cc1 | – | 5.62 µM (active) |
| COc1cccc(CC(=O)Nc2nc(-c3ccc(OC)c(OC)c3)cs2)c1 | 2.09% | – |
| Cc1ccc(NC(=S)Nc2ccc(F)cc2)cc1 | 0.501% | – |
| Cc1cc(C(F)(F)F)nc(SCC(=O)Nc2nccs2)n1 | 8.51% | – |
| CCN(C(=O)C1CCCN(c2nc(-c3ccc(OC)cc3)no2)C1)c1ccc(OC)cc1 (stereo unspecified) | -0.765% | – |
| O=C(NCc1ccc(Cl)cc1)c1cc2c(nc3sccn32)s1 | 2.77% | – |

| SMILES | activation | Potency |
| --- | --- | --- |
| COC(=O)c1[nH]c2cccc(C)c2c1NC(=O)CN1CCCc2ccccc21 | 1.83% | – |
| O=C(C1CCC(=O)N(C2CC2)C1)N1CCN(c2ccc(Cl)cc2)CC1 (stereo unspecified) | 6.03% | – |
| CNC(=O)COc1ccc(S(=O)(=O)Nc2ccccc2)cc1 | – | 10 µM (active) |
| NS(=O)(=O)c1cccc(NC(=O)CN2CCCc3ccccc32)c1 | 0.49% | – |
| CCc1ccccc1OCC(=O)Nc1ccc2c(c1)OCCO2 | 8.35% | – |
| COc1ccc(Cl)cc1NC(=O)c1cccc(N2C(=O)C3CC=CCC3C2=O)c1 (stereo unspecified) | 1.39% | – |
| COc1cc(NC(=O)C2=CC(c3ccc(C)cc3)=NS(=O)(=O)N2C)cc(OC)c1OC | -11.3% | – |
| Clc1cccc(Cl)c1OCCOCCNCc1ccccc1 | -2.65% | – |
| Cc1cc(C)n(C(=O)c2ccc(S(=O)(=O)N3CCCC3)cc2)n1 | 0.764% | – |
| O=C(NCc1cccs1)C1CCN(S(=O)(=O)c2ccc(Cl)cc2)CC1 | – | 14.1 µM (active) |
| O=C(Nc1ccc(S(=O)(=O)Nc2ccccn2)cc1)c1ccccc1 | 3.96% | – |
| COc1nnc(-c2ccc(C)c(S(=O)(=O)N(C)C)c2)c2ccccc12 | -1.4% | – |
| CCC(=O)Nc1nc(C)c(C(=O)Nc2cccc(Cl)c2)s1 | 1.43% | – |
| CC(C)C(C)NC(=O)COc1nc2ccccc2nc1N(C)C1CCCCC1 (stereo unspecified) | -0.269% | – |
| O=C(NCc1ccc(Cl)cc1)C1CCN(S(=O)(=O)c2cccs2)CC1 | 19.6% | – |
| Cc1cc(C)cc(OCc2nnc(SCC(=O)Nc3ccccc3)o2)c1 | -6.56% | – |
| O=C(NCc1ccccn1)c1c(O)c2c([nH]c1=O)CCCC2 | – | 3.16 µM (active) |
| COC(=O)COc1ccc(S(=O)(=O)Nc2ccc(NC(C)=O)cc2)cc1 | 0.72% | – |
| O=C(NC(=S)NC1CCCCC1)c1ccc(Cl)cc1 | 0.722% | – |
| Cc1nc(SCC(=O)Nc2cc(C)on2)c2c(C)c(C)sc2n1 | 10.7% | – |
| C=CCn1c(SCC(=O)NCC2CCCO2)nc2sc(C)c(C)c2c1=O (stereo unspecified) | 1.8% | – |
| N#C[C@]1(S(=O)(=O)c2ccccc2)C[C@@H]2ON=C(c3cccc(Br)c3)[C@@H]2C1 | -14.9% | – |
| C=CCn1c(SCc2csc(C)n2)nc2scc(-c3ccc(C)o3)c2c1=O | – | 10 µM (active) |
